The record followed here is the antibiotic and cytotoxicity screens of Wong et al. (2023).

In all, about 39,000 compounds went through this assay and about 3,300 (8.5%) were called active. The full list was thinned out, with actives kept by preference.

The assay has as its system HepG2. Nature of the assay: cytotoxicity call (relative viability < 0.9). The conditions noted are these: 10 µM.
For the compound `Cc1ccc2nc(CN)[nH]c2c1`, the cytotoxicity call is “inactive”.
The value for `C[C@H]1CN([C@@H](C)CO)C(=O)c2cc(NC(=O)CCCCCC(=O)Nc3ccccc3N)ccc2O[C@H]1CN(C)Cc1ccc(Oc2ccccc2)cc1` was “inactive”; that for `COc1ccc(NC(=O)N(C)C[C@H]2Oc3c(NS(=O)(=O)c4cn(C)cn4)cccc3C(=O)N([C@H](C)CO)C[C@@H]2C)cc1` was “inactive”.
The value for `Cc1noc(C)c1S(=O)(=O)N(C)C[C@H]1Oc2ccc(NC(=O)C3CCCCC3)cc2CC(=O)N([C@@H](C)CO)C[C@H]1C` was “inactive”.
The same measure for `COc1ccc(NC(=O)Nc2ccc3c(c2)C(=O)N([C@H](C)CO)C[C@@H](C)[C@@H](CN(C)Cc2ccccc2)OCCCC[C@H](C)O3)cc1`: “inactive”.
Regarding `C[C@H](CO)N1C[C@H](C)[C@@H](CN(C)CC2CCCCC2)OCCCC[C@H](C)Oc2ccc(NC(=O)Nc3ccc4c(c3)OCO4)cc2C1=O`, the cytotoxicity call was “inactive”.
The value for `COc1ccc(CN(C)C[C@H]2OCCCC[C@H](C)Oc3ccc(NS(=O)(=O)c4ccc(F)cc4)cc3C(=O)N([C@@H](C)CO)C[C@H]2C)cc1` was “active”.
The value for `CCN1CCN(C2=C(NS(=O)(=O)c3ccc(Br)cc3)C(=O)c3ccccc3C2=O)CC1` was “active”; that for `CC[C@@H](NC)C(=O)O` was “inactive”.
Consider `COc1ccc(NC(=O)Nc2ccc3c(c2)C(=O)N([C@H](C)CO)C[C@H](C)[C@@H](CN(C)Cc2ccncc2)OCCCC[C@H](C)O3)cc1`, for which the cytotoxicity call is “inactive”.
The same measure for `C[C@@H]1CN([C@H](C)CO)C(=O)c2cc(NS(=O)(=O)c3ccc(Cl)cc3)ccc2O[C@@H](C)CCCCO[C@@H]1CN(C)S(=O)(=O)c1ccccc1`: “inactive”; for `O=C(Nc1ccc(C(F)(F)F)cc1)Nc1ccc2c(c1)[C@@H]1C[C@H](CC(=O)N3CCc4ccccc4C3)O[C@@H](CO)[C@@H]1O2`: “inactive”; for `Cc1ccc(S(=O)(=O)Nc2ccc3c(c2)C(=O)N([C@@H](C)CO)C[C@H](C)[C@@H](CN(C)Cc2ccc4c(c2)OCO4)OCCCC[C@@H](C)O3)cc1`: “inactive”.
`COc1ccc(COC[C@]23N=C4SCc5ccccc5C(=O)N4[C@H](c4ccccc4O2)[C@H]3CO[Si](C)(C)C(C)(C)C)cc1`: the cytotoxicity call was “inactive”.
The same measure for `O=C(/C=C/c1cc2c(cc1Br)OCCO2)c1c(-c2ccccc2)c2cc(Cl)ccc2[nH]c1=O`: “active”; for `C[C@H]1CN([C@@H](C)CO)S(=O)(=O)c2ccc(C#Cc3cccc(F)c3)cc2O[C@H]1CN(C)CC1CC1`: “inactive”; for `CC(C)c1cc(C(C)C)c(CC(=O)NS(=O)(=O)Oc2c(C(C)C)cccc2C(C)C)c(C(C)C)c1`: “active”.
Regarding `COc1ccc(S(=O)(=O)N(C)C[C@@H]2Oc3ccc(NC(=O)CCCN(C)C)cc3C(=O)N([C@@H](C)CO)C[C@H]2C)cc1`, the cytotoxicity call was “inactive”.
The value for `COc1ccccc1S(=O)(=O)N(C)C[C@H]1Oc2cc(Br)ccc2S(=O)(=O)N([C@H](C)CO)C[C@H]1C` was “inactive”; that for `NCC(=O)OCc1ccccc1` was “inactive”; that for `COc1ccc([Si](C)(C)[C@@H]2[C@@H](CC(=O)N(CCO)Cc3ccccc3)O[C@]3(C(=O)N(Cc4cccc(N5CCOC5=O)c4)c4ccccc43)[C@H]2C)cc1` was “inactive”.
The value for `COc1ccc(COC[C@]23N=C4SCCCN4[C@H](c4ccccc4O2)[C@H]3COC(=O)c2ccccc2)cc1` was “inactive”; that for `C[C@H](CCC(=O)NCC(=O)NCCS(=O)(=O)O)[C@H]1CC[C@H]2[C@@H]3[C@H](O)C[C@@H]4C[C@H](O)CC[C@]4(C)[C@H]3C[C@H](O)[C@]12C` was “active”.
`O=C(C[C@@H]1C[C@H]2c3cc(NC(=O)NC4CCCC4)ccc3O[C@H]2[C@H](CO)O1)NCc1ccc(-c2ccccc2)cc1`: the cytotoxicity call is “active”.
As to `C=CC[C@H](CC(=O)N[C@@H](CO)Cc1ccccc1)C(=O)N[C@@H](COC(=O)[C@@H](CC=C)Cc1ccc(F)cc1)Cc1c[nH]c2ccccc12`, the cytotoxicity call was “inactive”.
Turning to `C[C@@H]1CN([C@@H](C)CO)C(=O)c2c(c3ccccc3n2C)-c2ccccc2CO[C@H]1CN(C)S(=O)(=O)c1ccc(C(F)(F)F)cc1`, the cytotoxicity call was “inactive”.
The value for `CC(C)(C)NCCCCOc1ccc(Cl)cc1C(C)(C)C` was “active”; that for `C[C@@H]1CCCCO[C@H](CN(C)C(=O)Nc2ccc(F)cc2)[C@H](C)CN([C@H](C)CO)C(=O)c2cc(NC(=O)Nc3ccc(F)cc3)ccc2O1` was “inactive”; that for `O=C(C[C@@H]1C[C@@H]2c3cc(NS(=O)(=O)c4ccc(F)cc4)ccc3O[C@@H]2[C@H](CO)O1)NCC(F)(F)F` was “inactive”.
The value for `C[C@@H]1CN([C@H](C)CO)C(=O)Cc2cc(NC(=O)Nc3ccc(C(F)(F)F)cc3)ccc2O[C@H]1CN(C)Cc1ccncc1` was “inactive”; that for `O=C1N(Cc2ccccc2)Cc2ccccc2C[C@]12N=C(c1ccc(OCCCO)cc1)O[C@@H]2c1ccccc1` was “inactive”; that for `CO[C@H]1CN(C)C(=O)c2ccc(NC(=O)NC(C)C)cc2OC[C@@H](C)N(Cc2ccc(-c3ccccn3)cc2)C[C@H]1C` was “inactive”.
As to `O=C(OCc1ccccc1)c1cccnc1`, the cytotoxicity call was “active”.
For `CC(C)c1nc2cc3sc(C(C)C)nc3cc2s1`, the cytotoxicity call is “inactive”.
As for `O=C(C[C@@H]1C[C@H]2c3cc(NS(=O)(=O)c4ccc(F)cc4)ccc3O[C@H]2[C@H](CO)O1)NC1CCCC1`, the cytotoxicity call is “inactive”.
The value for `CNCC(=O)O` was “inactive”; that for `Cc1ccc(S(=O)(=O)Nc2ccc3c(c2)C(=O)N([C@@H](C)CO)C[C@H](C)[C@H](CN(C)Cc2ccc(Cl)c(Cl)c2)O3)cc1` was “inactive”.
The same measure for `C[C@@H]1CCCCO[C@H](CN(C)C(=O)Nc2ccc(C(F)(F)F)cc2)[C@@H](C)CN([C@H](C)CO)C(=O)c2cc(NS(=O)(=O)c3ccccc3)ccc2O1`: “inactive”; for `C[C@@H]1CCCCO[C@@H](CN(C)C(=O)Nc2cccc3ccccc23)[C@@H](C)CN([C@H](C)CO)C(=O)c2cc(NC(=O)CCC(F)(F)F)ccc2O1`: “inactive”.
The same measure for `NCc1cccc2c1OCC2`: “inactive”.
Regarding `C[C@@H]1CN([C@@H](C)CO)C(=O)Cc2cc(NS(=O)(=O)c3ccc(Cl)cc3)ccc2O[C@@H]1CN(C)C`, the cytotoxicity call was “inactive”.
With `COC(=O)[C@]12CCC(C)(C)C[C@H]1[C@H]1C(=O)C=C3[C@@]4(C)C=C(C#N)C(=O)C(C)(C)[C@@H]4CC[C@@]3(C)[C@]1(C)CC2`, the cytotoxicity call was “active”.
The value for `CN1CCN(C(=O)C[C@H]2CC[C@H]3[C@@H](COC[C@@H](O)CN3C(=O)C3CCCC3)O2)CC1` was “inactive”.
The same measure for `CO[C@H]1/C=C\C=C(/C)C(=O)NC2=CC(=O)C(NCCN(C)C)=C(C[C@@H](C)C[C@H](OC)[C@H](O)[C@@H](C)/C=C(\C)[C@@H]1OC(N)=O)C2=O`: “active”.
`CO[C@H]1CN(C)C(=O)c2ccc(NC(=O)CC(F)(F)F)cc2OC[C@H](C)N(S(=O)(=O)c2cn(C)cn2)C[C@H]1C`: the cytotoxicity call was “inactive”.
The value for `Cc1noc(C)c1NC(=O)Nc1ccc2c(c1)CC(=O)N([C@H](C)CO)C[C@@H](C)[C@H](CN(C)Cc1ccc(Cl)c(Cl)c1)O2` was “inactive”; that for `C[C@H](CO)N1C[C@H](C)[C@@H](CN(C)C(=O)Nc2ccc(F)cc2)OCCCC[C@H](C)Oc2ccc(NS(=O)(=O)c3ccc(Cl)cc3)cc2C1=O` was “inactive”.
The same measure for `COc1ccc(S(=O)(=O)N(C)C[C@H]2Oc3cc(-c4ccccc4OC)ccc3S(=O)(=O)N([C@H](C)CO)C[C@@H]2C)cc1`: “inactive”; for `C[C@@H]1CN([C@H](C)CO)S(=O)(=O)c2ccc(C#Cc3ccncc3)cc2O[C@@H]1CN(C)C(=O)C1CCCCC1`: “active”; for `C[C@@H]1CN([C@H](C)CO)C(=O)c2cccc(NC(=O)c3nc4ccccc4s3)c2O[C@H]1CN(C)Cc1ccc(C(F)(F)F)cc1`: “inactive”.
Turning to `CC(C)NC(=O)N(C)C[C@H]1Oc2ccc(NC(=O)Cn3cnnn3)cc2C(=O)N([C@H](C)CO)C[C@H]1C`, the cytotoxicity call is “inactive”.
The value for `C[C@@H]1CN([C@H](C)CO)C(=O)c2cc(NC(=O)Nc3ccc(C(F)(F)F)cc3)ccc2O[C@H]1CN(C)Cc1ccc(Oc2ccccc2)cc1` was “inactive”; that for `COc1ccc2c3c([nH]c2c1)[C@@H](CO)N(C[C@]13CCN(CC1)C(=O)Nc1cccc(c1)F)C(=O)c1ccccc1` was “inactive”.
The same measure for `CC(=O)O[C@@H](C)C[N+](C)(C)C`: “inactive”; for `Cc1noc(C)c1NC(=O)N(C)C[C@H]1Oc2ccc(NS(C)(=O)=O)cc2CC(=O)N([C@@H](C)CO)C[C@H]1C`: “inactive”; for `CCCCCCNC(=O)n1cc(F)c(=O)[nH]c1=O`: “active”.
